Bioassay records from PubChem.
PKA-R2B act: activators of PKA-R2B holoenzyme, primary screen, biochemical, fluorescence polarization, Cy5-IP20, human. 340,000 tested, 0.079% active. PKA-R2B holoenzyme dissociation; R2B truncated from residue 108, S112A mutant; 0% DMSO only, 100% 113 µM cGMP. activation, % at 11.4 µM. AID 504700, 2011. cAMP-dependent protein kinase catalytic subunit beta (Homo sapiens) + cAMP-dependent …;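 active = activation above a cutoff set at the mean over all compounds plus 3 SD, cut at about 18% in these data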;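 note: higher means more holoenzyme dissociation and a rise in polarization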
Target sequence (P31323 whole entry, looked up, other chains not shown, the tested form may be a part): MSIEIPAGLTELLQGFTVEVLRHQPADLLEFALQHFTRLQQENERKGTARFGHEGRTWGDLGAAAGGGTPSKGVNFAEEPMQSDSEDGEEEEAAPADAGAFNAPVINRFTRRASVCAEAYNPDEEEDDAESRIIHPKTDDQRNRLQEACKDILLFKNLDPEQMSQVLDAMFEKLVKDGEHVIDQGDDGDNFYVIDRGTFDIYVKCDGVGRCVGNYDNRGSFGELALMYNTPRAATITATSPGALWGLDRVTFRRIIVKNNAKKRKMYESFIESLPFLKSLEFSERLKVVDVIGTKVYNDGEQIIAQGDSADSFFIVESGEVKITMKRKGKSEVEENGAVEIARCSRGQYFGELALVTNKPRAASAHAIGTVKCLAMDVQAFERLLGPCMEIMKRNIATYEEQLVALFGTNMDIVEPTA
Rpn11 inh: Rpn11 (PSMD14) deubiquitinase inhibitors, primary screen, biochemical, fluorescence polarization, uHTS; human 26S proteasome, Ub4-pepOG fluorescence polarization; 20S core pre-blocked with epoxomicin; calls only at 20 µM; 360,000 tested, 0.59% active; AID 588493, 2011;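 active = inhibition at 20 µM, scaled to each plate's controls, above about 33%, limit read from the data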
Neddyl block: inhibitors of cullin neddylation, primary screen, biochemical, TR-FRET, uHTS, NAE and Ubc12. NEDD8-conjugating enzyme Ubc12 (Homo sapiens) + NEDD8-activating enzyme E1 regulatory …. inhibition, % at 25 µM. 360,000 tested, 0.58% active. AID 651699, 2012; in the data active = inhibition above about 36%
PKA-R1A activ: activators of PKA-R1A holoenzyme, primary screen, biochemical, fluorescence polarization, Cy5-IP20, bovine R1A, mouse PKAc; AID 504707, 2011; PKA-R1A dissociation; scaled: DMSO 0%, 113 µM cGMP 100%; activation, % at 11.4 µM; 340,000 tested, 0.083% active;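 active = percent activation above the mean of all tested compounds plus 3 SD, cut at about 19% in these data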;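 note: higher means more PKAc released from R1A so a rise in polarization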
Rpn11 inh conf: Rpn11 (PSMD14) deubiquitinase inhibitors, confirmation, biochemical, fluorescence polarization, single concentration. shares compounds with Rpn11 inh. inhibition, % at 20 µM. 1,900 tested, 29% active. purified human 26S proteasome, Ub4-pepOG fluorescence polarization; proteasome pretreated with epoxomicin
MMP-2 counter: MMP-2 enzyme inhibition, confirmation, counter-screen for RPN11 inhibitor project, biochemical, fluorescence, single concentration | 1,900 tested, 4% active | inhibition, % at 20 µM | shares compounds with Rpn11 inh | recombinant MMP-2, FRET peptide cleavage fluorescence | AID 602330, 2012;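 note: human MMP-2 activated beforehand with APMA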
Thrombin FP: bovine thrombin protease inhibition, confirmation, counter-screen for Rpn11 inhibitor project, biochemical, fluorescence polarization, single concentration | inhibition, % at 20 µM | 1,900 tested, 13% active | AID 602333, 2012 | bovine thrombin cleavage of Ub4-pepOG | shares compounds with Rpn11 inh;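 active = mean inhibition at least 40% at 20 µM, or signal 3 deviations below plate average, so some actives read negative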;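 note: plate controls were thrombin with DMSO for no effect and buffer wells lacking thrombin for full effect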
* hit, by the source's call; i = inactive; nt = not tested or not shown; + = active, no number. In the library only some 1.3% were active in any assay of this set; here they are far more common. Cut-off read from the data, not from the text of the source, unless noted: active = inhibition above about 40%; inactive = the rest.

SMILES | PKA-R2B act | Rpn11 inh | Neddyl block | PKA-R1A activ | Rpn11 inh conf | MMP-2 counter | Thrombin FP
Cn1c(SCC(=O)Nc2ccc(Cl)cc2)nnc1C1CC1 | -8 | i | -1 | -1 | nt | nt | nt
COc1ccccc1-c1cc(C(=O)NCCN2CCOCC2)no1 | -11 | i | 15 | 5 | nt | nt | nt
O=C(NCc1ccc(F)cc1)c1cccc2c1C(=O)c1ccc(N3CCOCC3)cc1S2(=O)=O | 6 | + | -55 | -1 | 54* | -11 | 30
Cc1cc(C)c(CN2CCN(C(=O)Cn3cnc4c(OCc5ccccc5)ncnc43)CC2)c(C)c1 | 0 | i | 4 | -13 | nt | nt | nt
CCOC(=O)c1cc2c(=Cc3ccc(N(C)C)cc3)c3ccccc3n2[n+]1C | 2 | + | -95 | 6 | 27 | -48 | 18
CN(C(=O)c1ccc(Br)o1)C1CCS(=O)(=O)C1 (stereo not drawn) | 4 | i | -5 | 1 | nt | nt | nt
Cc1cc(C)n(CC(O)Cn2c3ccccc3c3ccccc32)c(=O)n1 (stereo not drawn) | 2 | + | 16 | -4 | 0 | 0 | -4
CC12CCC(C/C1=N/O)C2(C)CBr (stereo not drawn) | 0 | + | -1 | 4 | -14 | -51 | -17
CCCc1c(C)[nH]c2ccc(C(=O)O)cc2c1=S | -6 | + | -15 | -7 | 74* | 11 | -8
COCCNC(=O)C(C)N1c2cccc3cccc(c23)S1(=O)=O (stereo not drawn) | 0 | i | 35 | 9 | nt | nt | nt
Cc1sc2nc(CSc3ncn[nH]3)[nH]c(=O)c2c1C | -1 | i | 5 | 0 | nt | nt | nt
O=c1[nH]c(N2CCCCC2)nc2ncn(Cc3ccccc3)c12 | -15 | i | -4 | 2 | nt | nt | nt
CCOC(=O)c1cccc(OS(=O)(=O)Cc2ccccc2)c1 | nt | i | 1 | nt | nt | nt | nt
CS(=O)(=O)N(CC(=O)Nc1ccc2c(c1)OCCO2)c1ccc2c(c1)OCO2 | -15 | + | 2 | 6 | -6 | -25 | -5
Cc1cc(O)c2c(c1)CC1C3CCC4CC(=O)CCC4(C)C3CC(=O)C21C (stereo not drawn) | 7 | i | -9 | -5 | nt | nt | nt
CC1CCCN(C2(O)C(=O)Nc3ccc([N+](=O)[O-])cc32)C1 (stereo not drawn) | 7 | i | -24 | -11 | nt | nt | nt
CNc1nc2c(C)cccn2c(=O)c1C=NCc1ccccc1 | -7 | i | 35 | -6 | nt | nt | nt
COc1ccc(Cl)cc1NCC(=O)Nc1ccc(OC)c(S(=O)(=O)N2CCCCC2)c1 | -3 | i | -2 | -12 | nt | nt | nt
COc1ccc(-c2n[nH]c(=S)n2-c2cc(OC)ccc2OC)cc1 | -13 | i | -1 | -16 | nt | nt | nt
CN1/C(=C/C(=O)c2nc(S(C)(=O)=O)ncc2Cl)C(C)(C)c2ccccc21 | -5 | + | 6 | 3 | 2 | -18 | 11
CCN=C1S/C(=C/c2ccc(-c3ccc(F)cc3)o2)C(=O)N1CC | 1 | i | 18 | -1 | nt | nt | nt
O=C(NCCc1ccccc1)c1cccc2c1C(=O)c1ccc(N3CCOCC3)cc1S2(=O)=O | -7 | i | -63 | 8 | nt | nt | nt
CCCC(=O)NC(c1ccco1)c1cc(Cl)c2cccnc2c1O (stereo not drawn) | -9 | + | 11 | -10 | 12 | 16 | 1
O=C(CCN1C(=O)/C(=C/c2cccs2)SC1=S)Nc1cccc(C(=O)O)c1 | -4 | + | -34 | 9 | 47* | -6 | 51*
COC(=O)c1ccc(CSc2ncnc3c2sc2nc(N4CCOCC4)c4c(c23)CCCC4)o1 | 3 | + | i | -5 | 24 | 19 | -3
SMILES | PKA-R2B act | Rpn11 inh | Neddyl block | PKA-R1A activ | Rpn11 inh conf | MMP-2 counter | Thrombin FP
O=c1[nH]c2nc(Br)[nH]c(=O)c2[nH]1 | -4 | i | 1 | -8 | nt | nt | nt
CCN(CC(=O)Nc1c(F)cccc1F)C(=O)c1ccc(N2CCCC2=O)cc1 | 10 | i | 7 | 8 | nt | nt | nt
COc1ccc(N=Cc2oc3ccc4ccccc4c3c2O)cc1 | -4 | + | 1 | -4 | 60* | -42 | 21
Cn1c(=O)[nH]c(=O)c2cc(C(=O)c3cc(F)ccc3O)cnc21 | 4 | + | 15 | -9 | 18 | -22 | 25
CCCc1cc(=O)oc2cc(OCC(=O)Nc3ccc(S(N)(=O)=O)cc3)ccc12 | -5 | + | 14 | -8 | 6 | 67* | -10
C=CCN1C(=O)/C(=C/c2ccc(OC)cc2)S/C1=N/c1nccs1 | 4 | i | 28 | -9 | nt | nt | nt
O=c1cc(N2CCc3ccccc3C2)[nH]c(=O)n1Cc1ccc(F)cc1 | -9 | + | -4 | -2 | -2 | -26 | -13
Nc1c(C(=O)NCc2ccc3c(c2)OCO3)c2nc3ccccc3nc2n1CCCN1CCOCC1 | 3 | + | nt | -2 | 25 | -26 | -5
Cc1cc(NC(=O)/C=C/c2ccccc2)c(C(C)C)cc1O | 14 | i | 7 | 1 | nt | nt | nt
COc1ccc(/C=N/NC(=O)c2nnn(-c3nonc3N)c2-c2cccs2)cc1OC | 2 | + | nt | -10 | 21 | -26 | -16
COc1ccc(C(=O)Nc2ccc(N3CCCC3)cc2)cc1 | 5 | + | 9 | -6 | 13 | -10 | -6
CCCCN(C(=O)c1ccc2c(c1)OCO2)c1ccccc1 | -10 | i | 3 | -5 | nt | nt | nt
CC(C)n1cnnc1SCC(=O)NNC(=O)COc1ccc(Cl)cc1 | 10 | i | -2 | 3 | nt | nt | nt
Nc1c(C(=O)Nc2ccc3c(c2)OCCO3)nnn1Cc1cccc(Cl)c1 | -14 | i | 30 | -7 | nt | nt | nt
